# Measurements published in PubChem BioAssay AID651699 (Sanford-Burnham Center for Chemical Genomics, 2012).
# Out of some 360,000 compounds screened, about 2,100 (0.58%) were called active. The list comes from a sample in which actives are over-represented; it also holds similar structures and randomly drawn compounds. A number with no mark means an inactive call. Cut-off read from the data, not from the text of the source: active = inhibition above about 36%; inactive = the rest.
# Target: NEDD8-conjugating enzyme Ubc12 (Homo sapiens) + NEDD8-activating enzyme E1 regulatory subunit (Homo sapiens) (UniProt P61081+Q13564)
# Assay: NEDD8 transfer onto cullin, blockade – biochemical, TR-FRET, uHTS, NAE and Ubc12, primary screen (AID 651699)
# Conditions: TR-FRET cullin neddylation, at 25 µM, hits give high values
# Chain of NEDD8-conjugating enzyme Ubc12 (Homo sapiens) + NEDD8-activating enzyme E1 regulatory subunit (Homo sapiens) (P61081 whole entry, looked up): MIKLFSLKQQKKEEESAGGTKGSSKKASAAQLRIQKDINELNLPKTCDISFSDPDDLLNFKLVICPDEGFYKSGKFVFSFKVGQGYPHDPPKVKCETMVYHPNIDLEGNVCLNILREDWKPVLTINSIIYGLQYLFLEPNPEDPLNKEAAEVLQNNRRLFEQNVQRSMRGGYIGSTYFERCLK
# Chain of NEDD8-conjugating enzyme Ubc12 (Homo sapiens) + NEDD8-activating enzyme E1 regulatory subunit (Homo sapiens) (Q13564 whole entry, looked up): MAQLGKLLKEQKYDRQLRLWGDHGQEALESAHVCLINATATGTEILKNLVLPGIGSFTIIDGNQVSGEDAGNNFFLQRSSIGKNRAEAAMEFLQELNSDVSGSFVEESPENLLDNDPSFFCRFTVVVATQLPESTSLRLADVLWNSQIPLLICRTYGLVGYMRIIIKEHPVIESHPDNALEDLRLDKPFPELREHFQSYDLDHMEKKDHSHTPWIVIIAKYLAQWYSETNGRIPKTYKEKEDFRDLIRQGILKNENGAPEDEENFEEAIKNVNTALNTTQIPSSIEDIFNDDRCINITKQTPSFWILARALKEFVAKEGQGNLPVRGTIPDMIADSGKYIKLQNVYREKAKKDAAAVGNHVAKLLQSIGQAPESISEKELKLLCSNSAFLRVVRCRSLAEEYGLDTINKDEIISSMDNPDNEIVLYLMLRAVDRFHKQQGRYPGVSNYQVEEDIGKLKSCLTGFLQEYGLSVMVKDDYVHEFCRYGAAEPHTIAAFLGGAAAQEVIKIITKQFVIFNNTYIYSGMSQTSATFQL
row,SMILES,inhibition
1,CC(=CCOc1ccc2ccc(=O)oc2c1)C1=CC(=O)C(C)(C)O1,48.3% (active)
2,CCCCC(=O)N/N=C/c1c(O)n(CC)c(=S)n(CC)c1=O,-37%
3,COc1cccc(OC)c1C(=O)NC(=S)N1C[C@H]2C[C@H](C1)c1cccc(=O)n1C2,-2.07%
4,COC(=O)C1=C(c2ccccc2)C[C@@H]2CC[C@H]1N2C(=O)N1CCCCC1,-6.19%
5,CC1(C)Cc2c(C#N)c(N3CCNCC3)nc(-c3ccco3)c2CS1,25.7%
6,CCCCCn1c(=O)c(C(=O)NCc2ccccn2)c(O)c2ccccc21,4.17%
7,CCCCC(=O)N/N=C/c1c(O)n(CCC2=CCCCC2)c(=O)[nH]c1=O,52.9% (active)
8,COP(=O)(NS(=O)(=O)c1ccccc1)OC,-0.79%
9,CCC(C)n1c(O)c(/C=N/Nc2nc3c(c(=O)n(C)c(=O)n3C)n2C)c(=O)[nH]c1=S (stereo not given),40.5% (active)
10,COc1ccc2c(c1)[C@]13CCCCC1C(C2)N(C)CC3 (stereo not given in full),-8.52%
11,O=c1[nH]c(=O)n(CCc2ccc(F)cc2)c(O)c1/C=N/N1CCCCC1,-6.7%
12,COc1ccc(C(=O)C2CCCN(Cc3ccc(C)s3)C2)cc1OC (stereo not given),0.31%
13,CCN1c2nc3c(C)cccn3c(=O)c2CC2(C(=O)N(C)C(=O)N(C)C2=O)C1C (stereo not given),41.1% (active)
14,c1ccc2sc(N3CCNCC3)nc2c1,1.66%
15,O=C(CCC(=O)N1C[C@H]2C[C@@H](C1)c1cccc(=O)n1C2)NCc1ccccc1C(F)(F)F,-4.64%
16,COC(=O)CN1C(=O)C2(C(C(=O)OC)=C(N)Oc3ccccc32)C2=C1CC(C)(C)CC2=O (stereo not given),0.61%
17,CN1C2C=C(N(C(=O)c3ccc(Cl)cc3)c3ccccc3)CC1CC2 (stereo not given),0.6%
18,CCN1C(=O)NC(=O)C2(CCCC2)C1=O,1.81%
19,CC(c1ccccc1)(c1ccccc1)c1ccncc1,-5.54%
20,O=C(c1cc(S(=O)(=O)N2CCOCC2)ccc1F)N1CCC2(CC1)OCCO2,4.52%
